Laboratory results published in PubChem BioAssay (NCI).
About 83,000 compounds went through this panel and 20% of them were active in at least one assay; those are over-represented in the sample as a whole.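 Activity criterion: percent growth below 10, measured after cells in 96-well plates were exposed to a single compound concentration for 48 hours.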 Values without a mark were called inactive. Calls of active or inactive are those of the source.

Assays:
Test in all cases: NCI-60 one-dose screen, 48 h (100 = growth as untreated, 0 = no growth, -100 = all killed)
Settings in all cases: 10 µM
DU-145 prostate = tested on: DU-145 prostate
K-562 leukemia = tested on: K-562 leukemia
MALME-3M melanoma = tested on: MALME-3M melanoma
MDA-MB-231 breast = tested on: MDA-MB-231 breast
SF-268 CNS = tested on: SF-268 CNS
SF-295 CNS = tested on: SF-295 CNS
SF-539 CNS = tested on: SF-539 CNS
UACC-257 melanoma = tested on: UACC-257 melanoma
M14 melanoma = tested on: M14 melanoma
HCT-15 colon = tested on: HCT-15 colon
HT29 colon = tested on: HT29 colon
SNB-75 CNS = tested on: SNB-75 CNS
SNB-19 CNS = tested on: SNB-19 CNS
U251 CNS = tested on: U251 CNS
SK-MEL-5 melanoma = tested on: SK-MEL-5 melanoma
UACC-62 melanoma = tested on: UACC-62 melanoma
LOX IMVI melanoma = tested on: LOX IMVI melanoma
SK-MEL-28 melanoma = tested on: SK-MEL-28 melanoma
PC-3 prostate = tested on: PC-3 prostate

Row | SMILES | growth (DU-145 prostate) | growth (K-562 leukemia) | growth (MALME-3M melanoma) | growth (MDA-MB-231 breast) | growth (SF-268 CNS) | growth (SF-295 CNS) | growth (SF-539 CNS) | growth (UACC-257 melanoma) | growth (M14 melanoma) | growth (HCT-15 colon) | growth (HT29 colon) | growth (SNB-75 CNS) | growth (SNB-19 CNS) | growth (U251 CNS) | growth (SK-MEL-5 melanoma) | growth (UACC-62 melanoma) | growth (LOX IMVI melanoma) | growth (SK-MEL-28 melanoma) | growth (PC-3 prostate)
1 | O=C(NO)c1ccc(Cn2ccc3c(Nc4ccccc4)ncnc32)cc1 | 20% | 12.1% | -4.38% (active) | -30.6% (active) | 30.8% | -67.5% (active) | -80% (active) | 26.5% | 10.5% | -55.5% (active) | 8.25% (active) | 44.3% | -30.4% (active) | -38.9% (active) | -67.2% (active) | -49.3% (active) | -91.9% (active) | – | –
2 | CN1CCN(Cc2ccc(NC(=O)c3cncc(C#Cc4cnc5ccc(N[C@H]6CCOC6)nn45)c3)cc2C(F)(F)F)CC1 | -99.9% (active) | 0.651% (active) | -97.3% (active) | -92.4% (active) | -74.5% (active) | -98.4% (active) | -99.7% (active) | -84.1% (active) | -82% (active) | -84.3% (active) | -33.2% (active) | -98% (active) | -98.8% (active) | -79.7% (active) | -100% (active) | – | -99.1% (active) | -92.8% (active) | –
3 | C/C(=N\N=C\c1ccc(N(C)C)cc1)c1ccc2c(c1)Nc1ccccc1S2 | 62% | 28.2% | 49.9% | 52% | 62.8% | 24.6% | 52.8% | 64.9% | 67.7% | 22% | 52.5% | 69.6% | 63.1% | 29.4% | 36.1% | 70.7% | 55% | 85.7% | –
4 | CCOC(=O)C1=C(N)N(c2ccc(C)cc2)C2=C(C(=O)CC(C)(C)C2)C1c1ccccc1OC (configuration not stated) | 107% | 98.4% | 93.4% | 95.5% | 100% | 91% | 101% | 104% | 112% | 98.4% | 116% | 105% | 93.1% | 104% | 100% | – | 104% | 104% | 93.5%
5 | Nc1nc(Nc2ccccc2)nn1Cc1c(Cl)cccc1Cl | 48% | 12.8% | 31.4% | 24.1% | 50% | 46.6% | 37.6% | 69.7% | 35.5% | 37.5% | 54.4% | 67.5% | 58% | 53.8% | 23.5% | – | 16.3% | 55.5% | 27.4%
6 | O=C(NO)c1ccc(Cn2ccc3c(NCc4ccccc4)ncnc32)cc1 | 10.3% | 12.2% | -5.08% (active) | -18% (active) | 19% | -68.2% (active) | -71.1% (active) | -20.8% (active) | -9.73% (active) | -16.7% (active) | 0.726% (active) | -8.17% (active) | -7.76% (active) | -34% (active) | -75% (active) | -43.3% (active) | -99.6% (active) | 0.239% (active) | –
7 | COc1ccc(C2N(c3ccc(Br)cc3)N=C(C(C)=O)N2[C@H]2[C@H](OC(C)=O)O[C@H](COC(C)=O)[C@@H](OC(C)=O)[C@@H]2OC(C)=O)cc1 (some centres not stated) | 85.7% | 65% | 93.4% | 72.1% | 74.9% | 64.1% | 80.7% | 89.9% | 81.5% | 61.4% | 75.2% | 74.7% | 78.2% | 74.8% | 77.7% | – | 71.1% | 86.4% | –
8 | Nc1nc(Nc2ccc(Cl)cc2)nn1Cc1cccc(Br)c1 | 53.3% | 20.5% | 50.6% | 42.6% | 40.7% | 44.7% | 37.8% | 58.2% | 35.8% | 29.9% | 54.1% | 69.9% | 57.2% | 58.6% | 47.4% | 29.9% | – | 44.8% | –
9 | Nc1nc(Nc2ccc(Cl)cc2)n(Cc2cccc(Br)c2)n1 | 12.1% | 7.99% (active) | -53.2% (active) | -68.7% (active) | -27.4% (active) | -63.2% (active) | -86.6% (active) | -15.6% (active) | -48.8% (active) | -52.7% (active) | 11.4% | -23.9% (active) | -12.3% (active) | -12.4% (active) | -100% (active) | – | -84.6% (active) | -61.1% (active) | 0.572% (active)
10 | COc1ccc(/C(CSc2nnc(-c3c[nH]c4ccccc34)n2-c2ccccc2)=N/O)cc1 | 43% | 18.7% | 73.1% | 60.7% | 48.5% | 21% | 57.3% | 50.1% | 28.9% | 15.3% | 32% | 63.3% | 40.3% | 39.4% | -10.2% (active) | 31.4% | – | 37.4% | 23.1%
11 | COc1cc(/C=C/C(=O)c2ccc(C(F)(F)F)cc2)ccc1Oc1nc(Nc2ccc(F)cc2)nc(N(C)C)n1 | 82.9% | 48.2% | 87.7% | 85.6% | 65.5% | 64.1% | 93.8% | 75.1% | 72.8% | 70% | 74.1% | 99.7% | 83% | 74.2% | 61.7% | – | 46.9% | 85.9% | 76%
12 | O=S(=O)(Nc1ncccn1)c1ccc(-n2c(-c3ccc(Br)cc3)nc(-c3ccccc3)c2-c2ccccc2)cc1 | 58.3% | 44% | 74.6% | 51.3% | 32.5% | 8.26% (active) | 55.8% | 59.4% | 38.4% | 22.5% | 41.8% | 26.5% | 23.3% | 30.8% | 25.3% | – | 32.2% | 29.3% | 22.3%
13 | Oc1ccc(/C=C2\CCCc3cc4ccc(O)cc4[o+]c32)c(O)c1 | 8.58% (active) | 41.5% | 45.1% | -27.4% (active) | 69.6% | 90.1% | -15% (active) | 69% | 43.2% | 10.1% | 88.5% | 91.9% | – | 8.94% (active) | 69.6% | 25% | -31.1% (active) | 33.9% | 28.8%
14 | O=C(NO)c1ccc(CNC(=O)[C@H]2Cc3c([nH]c4ccccc34)[C@H](c3ccc(Cl)cc3)N2)cc1 | 10.7% | 9.83% (active) | 6.92% (active) | -11.1% (active) | 22.6% | -17.4% (active) | 2.84% (active) | 15.1% | 23% | 30.5% | 21.5% | 39.6% | – | -4.01% (active) | -70.8% (active) | -49.8% (active) | -88.4% (active) | 1.81% (active) | –
15 | O=c1[nH]c2ccccc2cc1CSc1ccc(Nc2nccc(-c3ccc4c(c3)OCO4)n2)cc1 | 77.5% | 87.6% | 55.2% | 78.6% | 71.6% | 101% | 9.95% (active) | 105% | 82.4% | 84.1% | 74.3% | 105% | 88.7% | – | 94.5% | – | 58.7% | 105% | 88.9%
16 | CC(=O)Nc1ccc(-c2cn(-c3cccc(C(=O)Nc4cc(CN5CCOCC5)cc(C(F)(F)F)c4)c3)nn2)cn1 | -40% (active) | 0.612% (active) | -97.1% (active) | -95.7% (active) | -27.5% (active) | -88.6% (active) | -100% (active) | -81.5% (active) | -90.3% (active) | -86.2% (active) | -11.4% (active) | -78% (active) | -88.5% (active) | – | -100% (active) | -98.1% (active) | -98.6% (active) | -99.2% (active) | -69.7% (active)
